Source: PubChem BioAssay (National Center for Advancing Translational Sciences (NCATS))
gsp antag = qHTS for Antagonists of gsp, the Etiologic Mutation Responsible for Fibrous Dysplasia/McCune-Albright Syndrome: qHTS | hit rate 0.4% among 340,000 | gsp-mutant cells, cAMP HTRF, 30 min | AID 624288, 2012 | Potency, µM (titrated, usually from 76.9 µM), for the others: top-dose activity change, negative = inhibition, actives largely listed as inhibitors; calls by dose curve; cell line not stated here;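 note: intracellular cAMP measured with PDE inhibitor Ro 20-1724 present during compound exposure; potency is the fitted concentration of half-maximal effect; % is set by controls: 0 for no effect and ±100 for the full control effect; nearly all actives have a fitted effect of over 65% in size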
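Measurement of cellular cAMP by homogeneous time-resolved fluorescence following a 30 min compound exposure at 37C. The PDE inhibitor […] was present throughout; the assay buffer was DPBS with 0.05% BSA and 0.005% Tween 20.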
pAkt inh = HTS Assay for Inhibitors of Akt Phophorylation: Primary Screen | Neuro2A IGF-stimulated pAkt S473 HTRF, 20 min; hits give low values | activity change, % for hits at 50 µM | hit rate 0.32% among 360,000 | AID 651550, 2012; in the data active = activity change below about -80%; inconclusive = mostly about -51% to -80%; note: % is set by controls: 0 for no effect and ±100 for the full control effect
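Neuro2A cells (4,500/well, DMEM with 0.5% FBS) were treated with compound at a single 50 µM final concentration, stimulated with 6 nM IGF for 20 min at 37 °C, and lysed. Phospho-Akt Ser473 was read by HTRF as 665/615 ratio ×10^4.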
KCNH2 WT inh = qHTS for Inhibitors of KCHN2 3.1: Wildtype qHTS | Voltage-gated inwardly rectifying potassium channel KCNH2 (Homo sapiens), Q12809 | U2OS, BacMam KCNH2, thallium flux FluxOr; hits give low values | activity change, % at 1.84 µM | hit rate 0.37% among 340,000 | AID 720551, 2013;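 active = maximum activity change below -70%; inconclusive = maximum activity change between -70% and -50%; inactive = maximum activity change above -50%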; note: % is set by controls: 0 for no effect and ±100 for the full control effect
Target sequence (Q12809 whole entry, looked up): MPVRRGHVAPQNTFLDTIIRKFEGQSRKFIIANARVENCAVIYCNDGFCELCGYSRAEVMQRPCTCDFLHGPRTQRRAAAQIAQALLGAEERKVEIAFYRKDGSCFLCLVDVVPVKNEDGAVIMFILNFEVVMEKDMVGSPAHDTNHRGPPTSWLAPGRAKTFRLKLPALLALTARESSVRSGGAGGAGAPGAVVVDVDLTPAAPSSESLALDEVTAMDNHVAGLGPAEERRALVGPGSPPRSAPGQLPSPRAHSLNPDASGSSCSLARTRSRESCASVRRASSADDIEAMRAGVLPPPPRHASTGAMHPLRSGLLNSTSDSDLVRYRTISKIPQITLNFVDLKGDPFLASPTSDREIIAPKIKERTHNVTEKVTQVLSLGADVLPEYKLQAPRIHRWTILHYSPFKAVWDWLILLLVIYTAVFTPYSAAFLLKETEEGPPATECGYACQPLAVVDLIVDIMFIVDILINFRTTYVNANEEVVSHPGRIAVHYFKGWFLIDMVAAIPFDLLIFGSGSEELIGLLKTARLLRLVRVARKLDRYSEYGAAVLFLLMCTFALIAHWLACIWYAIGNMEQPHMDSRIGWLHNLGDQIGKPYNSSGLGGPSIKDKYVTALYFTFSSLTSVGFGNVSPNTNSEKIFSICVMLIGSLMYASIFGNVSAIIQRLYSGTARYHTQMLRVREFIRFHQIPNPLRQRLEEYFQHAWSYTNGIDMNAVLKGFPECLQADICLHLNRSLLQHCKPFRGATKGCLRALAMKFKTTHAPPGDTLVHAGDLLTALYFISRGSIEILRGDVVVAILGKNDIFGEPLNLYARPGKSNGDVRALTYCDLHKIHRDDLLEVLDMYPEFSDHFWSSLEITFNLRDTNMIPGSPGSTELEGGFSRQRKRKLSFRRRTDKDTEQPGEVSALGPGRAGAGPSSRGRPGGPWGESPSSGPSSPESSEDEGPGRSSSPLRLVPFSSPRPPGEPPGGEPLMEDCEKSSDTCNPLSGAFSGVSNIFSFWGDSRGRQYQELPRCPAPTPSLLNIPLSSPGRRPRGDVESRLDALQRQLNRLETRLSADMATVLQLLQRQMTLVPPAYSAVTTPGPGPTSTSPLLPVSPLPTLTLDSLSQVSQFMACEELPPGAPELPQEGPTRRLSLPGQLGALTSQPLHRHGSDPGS
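U2OS cells were transduced with wild-type KCNH2 virus (2.03 x 10^8 / mL) for 4 h at room temperature, then cultured overnight at 37 C. Thallium flux was read with FluxOr dye. Rate constants were normalized to DMSO controls.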
KCNH2 3.1 inh = qHTS for Inhibitors of KCHN2 3.1: Mutant qHTS | Potassium voltage-gated channel subfamily H member 2, brain isoform KCNH2 3.1 (human) | U2OS KCNH2 3.1, thallium flux FluxOr; hits give low values | activity change, % (tested at about 1.8 µM) | hit rate 0.95% among 340,000 | AID 720553, 2013;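 active = maximum activity change below -70%; inconclusive = maximum activity change from -70% to -50%; inactive = maximum activity change above -50%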;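 note: thallium influx rate constant from kinetic fluorescence after stimulation buffer; % is set by controls: 0 for no effect and ±100 for the full control effect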
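Normalized rate constant (relative to positive and negative DMSO controls) derived from a 2 min kinetic fluorescence read after stimulation; U2OS cells expressing the 3.1 isoform via virus at 1.77 x 10^8 /mL.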
Glioma ERSR ind = qHTS for Inducers of the Endoplasmic Reticulum Stress Response (ERSR) in Human Glioma: qHTS. U87-MG GRP78 promoter luciferase reporter, 16 h. Potency, µM, inactives show top-dose activation, actives largely listed as activators. hit rate 0.02% among 420,000; active = well fitted activation curve with a large enough effect; inconclusive = small, poorly fitted or top-dose-only effect; inactive = no such curve, though single readings can be large or run the other way; note: potency is the fitted concentration of half-maximal effect; series mostly up to about 76 µM; % of control where 0% means no effect; nearly all actives have a fitted effect of over 35% in size
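Stably transfected U87-MG glioma cells carrying a GRP78-based luciferase sensor; 16 h compound incubation. Luminescence end-point read 10 min after Bright-Glo addition at room temperature.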
gsp ag = qHTS for Agonist of gsp, the Etiologic Mutation Responsible for Fibrous Dysplasia/McCune-Albright Syndrome: qHTS | gsp mutant cells, cAMP HTRF, 30 min | Potency, µM (doses to about 76.9 µM), inactives show at the top dose activation (cAMP increase), most hits filed as activators | hit rate 0.13% among 340,000 | AID 624287, 2012; active = well fitted activation curve with a large enough effect; inconclusive = small, poorly fitted or top-dose-only effect, or another doubt; inactive = no such curve, though single readings can be large or run the other way; cell line not stated here;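 note: phosphodiesterase inhibitor Ro 20-1724 added with compounds to block cAMP breakdown; potency is the fitted concentration of half-maximal effect; nearly all actives have a fitted effect of over 60% in size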
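Cells in DMEM/10% FBS with G418 were pretreated with compounds in DMSO plus […] (300 uM stock) for 30 min at 37C. cAMP was measured by HTRF (cAMP-d2 plus anti-cAMP antibody-K) after 30 min at room temperature.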
An asterisk follows results filed as active; i = inactive; u = inconclusive; x = no result shown; [ ] = remark or other dose. Only some compounds are listed: those with a hit (about 1.6% of all), similar ones and a draw of the others.

SMILES	gsp antag	pAkt inh	KCNH2 WT inh	KCNH2 3.1 inh	Glioma ERSR ind	gsp ag
COc1cc(OC)cc(-c2nnc(SCC(=O)N3CCCc4ccccc43)o2)c1	-1%[15.4 µM]	-116%*	1	9	-3%	-17%
O=C(Nc1ccnn1C1CCN(CCCC2CCCC2)CC1)c1ccccc1	-2%	i	u	13	5%	-2%
Nc1ccccc1-c1nnc2n1CCCCC2	14%	i	-86*	13	-3%	-5%[15.4 µM]
Cc1csc(NC(=O)CSc2nnnn2C)n1	11%	-117%*	0	-2	0%	7%
COC(=O)C1=C(C)N(Cc2ccccc2)C(=NCc2cc(OC)c(OC)c(OC)c2)N[C@H]1c1ccc(Br)cc1	5%	i	-14	-86*	-4%	12%
Cc1cccc(/C=C2\Sc3ccc(C(=O)N4CCCCC4)cc3N(C)C2=O)c1	6%	x	8	-12	-5%	-24%
CCCCSc1nnc(-c2ccc(NC(C)=O)cc2)n1C	21%	i	4	6	-3%	17%
COc1ccccc1NS(=O)(=O)c1cccc(NC(=O)c2[nH]c(C)c(C(C)=O)c2C)c1	u	i	-8	3	-5%	-1%
O=S(=O)(N/N=C/c1ccc(Cl)cc1)c1ccc(Cc2ncc(C(F)(F)F)cc2Cl)s1	-12%	i	1	6	-6%	1%
Cn1cc(CN2CCC(C(=O)Nc3cccc(-c4cccc(F)c4)c3)CC2)cn1	15%	i	21	-36	-8%	-2%
CC(NC(=O)c1ccco1)c1nnc2n1CCN(Cc1cccc(Cl)c1)CC2 (stereo not given)	x	x	x	x	-6%	x
COc1ccc(-c2sc3ccc(N4CCOCC4)cc3c2-c2ccc(OC)c(F)c2)cc1	1%	i	-13	-87*	-5%	-1%
OCC1OC(C#Cc2ccccc2)C=CC1OCc1ccccc1 (stereo not given)	x	x	x	x	-2%	x
CC(C)c1ccc(CN2CCC(n3nccc3NC(=O)C3CCCC3)CC2)cc1	x	i	7	-72*	-5%	u
CCn1c(NCc2ccc3c(c2)OCO3)nc2ccccc21	10%	-106%*	14	-18	-1%	-4%
O=[N+]([O-])c1ccc(COc2ncnc3ccccc23)cc1	6%	i	-163*	-192*	5%	-28%[15.4 µM]
NS(=O)(=O)c1ccc(NC(=O)CN2CCN(S(=O)(=O)/C=C/c3ccccc3)CC2)cc1	-5%	i	18	-3	-3%	12%[15.4 µM]
Cc1nc(C(=O)N(Cc2cc3ccc(F)cc3nc2N2CCC(O)CC2)CC2CCCO2)cs1 (stereo not given)	x	x	x	x	-7%	x
S=c1[nH]nc(C2CCCCC2)n1/N=C/c1ccccc1Cl	40µM*	i	4	-1	-4%	27%[15.4 µM]
O=C(CCl)Nc1cc(SCC(O)CO)cc([N+](=O)[O-])c1 (stereo not given)	-1%	i	-8	-6	-15%	-25%
CSc1ccccc1-c1n[nH]c(=S)o1	20%	i	-2	-16	0%	69%[15.4 µM]
Cn1ncc(Br)c1C(=O)Nc1c(F)c(F)cc(F)c1F	-3%	i	21	0	2%	4%
COc1ccc(-c2cccc(-c3cc(=O)oc4cc(OC)cc(OC)c34)c2)cc1	5%	i	5	u	-2%	x
COc1ccccc1-c1ccc(C(=O)NCCN2CCOCC2)c(N2CCN(c3ccccc3F)CC2)n1	x	x	x	x	-5%	x
O=C(NCCN1CCN(C(=O)c2ccc([N+](=O)[O-])cc2)CC1)C(=O)NCc1ccccc1	6%	i	44	-80*	-1%	-22%
O=C(O)CCSCCC(=O)O	20%	-106%*	1	14	-4%	-4%
O=C(Cc1ccc(-n2cccc2)cc1)NCc1cccs1	3%	i	-10	-89*	-4%	4%
CCOC(=O)CSC1=NC(=O)/C(=C\c2ccc(Cl)cc2)S1	32µM*	i	2	-1	-6%	17%
